According to PubChem BioAssay:
Active and inactive are the calls of the source.

What was measured:
[1] = system: Human papillomavirus type 1a protein E7 (residues 44-93); experiment: small molecules binding HPV E7 44-93 – biochemical, small-molecule microarray, residues 44-93, 635 nm fluorescence, primary screen (AID 1108); conditions: fluorescence 635 nm, higher = more signal;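 also: E7 fragment applied at 1 µg/mL in TBST for 1 h at 4 C; score combines spot fluorescence with its signal to noise ratio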
[2] = hepatitis C replication reporter changes, two-sided – Huh7 cells, luciferase reporter, HCV replication inhibitor project, primary screen (AID 1109); conditions: Huh7 HCV replicon luciferase reporter, 48 h; higher = more signal;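 also: huh7 hepatoma cells harbouring a luciferase neomycin HCV replicon reporter; luciferase luminescence as measure of HCV replicon replication; test concentration not given here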
[3] = molecular target: Left-right determination factor 2 (Homo sapiens) (UniProt O00292); experiment: small molecules binding LEFTY2 protein – biochemical, small-molecule microarray, 635 nm fluorescence scan, primary screen (AID 1110); conditions: higher = more signal
Left-right determination factor 2 (Homo sapiens), sequence (O00292 whole entry, looked up): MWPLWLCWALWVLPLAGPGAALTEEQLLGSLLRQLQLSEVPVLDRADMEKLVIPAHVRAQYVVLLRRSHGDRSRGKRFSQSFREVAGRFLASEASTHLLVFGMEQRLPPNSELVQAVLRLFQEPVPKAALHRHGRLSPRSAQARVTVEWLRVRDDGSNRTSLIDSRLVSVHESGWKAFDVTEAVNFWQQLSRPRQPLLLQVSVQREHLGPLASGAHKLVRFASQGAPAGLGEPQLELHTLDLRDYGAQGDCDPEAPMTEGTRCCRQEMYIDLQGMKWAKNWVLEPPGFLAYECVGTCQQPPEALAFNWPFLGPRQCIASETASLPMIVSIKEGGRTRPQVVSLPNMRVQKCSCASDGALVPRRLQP

[4] = molecular target: Calmodulin-1 (Homo sapiens) (UniProt P0DP23); experiment: small molecules binding calmodulin-1 with EGTA – biochemical, small-molecule microarray, Cy5-labelled CALM1, profiling panel (AID 1111); conditions: Cy5-CALM1 binding fluorescence, higher = more signal;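 also: labelled calmodulin applied in Tris saline Tween buffer holding calcium plus EGTA and DTT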
[5] = molecular target: Calmodulin-1 (Homo sapiens) (UniProt P0DP23); experiment: small molecules binding Ca-loaded calmodulin-1 – biochemical, small-molecule microarray, Cy5-labelled CALM1, plus calcium, artefact control for SMM control-protein annotation, profiling panel (AID 1112); conditions: Cy5-CALM1 binding fluorescence, higher = more signal;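 also: score merges spot fluorescence with signal to noise from triplicate slides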
[6] = probe aWnt5a binding to arrayed compounds – biochemical, biotinylated probe, 635/667 nm fluorescence, primary screen (AID 1113); conditions: small-molecule microarray, higher = more signal;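 also: score merges 667 nm fluorescence intensity with signal-to-noise per printed feature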
[7] = probe aShh binding to arrayed compounds – biochemical, biotinylated probe, 635/667 nm fluorescence, primary screen (AID 1114); conditions: small-molecule microarray, higher = more signal;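 also: probe is biotin-labelled aShh protein from a stem cell growth factor screen; measures binding of labelled protein to compounds printed on the slide; score merges feature fluorescence at 667 nm with signal-to-noise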
[8] = probe aNog binding to arrayed compounds – biochemical, biotinylated probe, 635/667 nm fluorescence, primary screen (AID 1115); conditions: small-molecule microarray, higher = more signal;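 also: probe is biotinylated aNog protein used at 0.15 µg/mL for 1 h at 4 C; z-score combines 667 nm fluorescence of each spot with its signal to noise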
[9] = molecular target: Torsin-1A-interacting protein 1 (Homo sapiens) (UniProt Q5JTV8); experiment: compound microarray binding of lysate hLAP1 – cell lysate, small-molecule microarray, COS7 lysate, 635/667 nm fluorescence, primary screen (AID 1116); conditions: 635 nm fluorescence, higher = more signal
Torsin-1A-interacting protein 1 (Homo sapiens), sequence (Q5JTV8 whole entry, looked up): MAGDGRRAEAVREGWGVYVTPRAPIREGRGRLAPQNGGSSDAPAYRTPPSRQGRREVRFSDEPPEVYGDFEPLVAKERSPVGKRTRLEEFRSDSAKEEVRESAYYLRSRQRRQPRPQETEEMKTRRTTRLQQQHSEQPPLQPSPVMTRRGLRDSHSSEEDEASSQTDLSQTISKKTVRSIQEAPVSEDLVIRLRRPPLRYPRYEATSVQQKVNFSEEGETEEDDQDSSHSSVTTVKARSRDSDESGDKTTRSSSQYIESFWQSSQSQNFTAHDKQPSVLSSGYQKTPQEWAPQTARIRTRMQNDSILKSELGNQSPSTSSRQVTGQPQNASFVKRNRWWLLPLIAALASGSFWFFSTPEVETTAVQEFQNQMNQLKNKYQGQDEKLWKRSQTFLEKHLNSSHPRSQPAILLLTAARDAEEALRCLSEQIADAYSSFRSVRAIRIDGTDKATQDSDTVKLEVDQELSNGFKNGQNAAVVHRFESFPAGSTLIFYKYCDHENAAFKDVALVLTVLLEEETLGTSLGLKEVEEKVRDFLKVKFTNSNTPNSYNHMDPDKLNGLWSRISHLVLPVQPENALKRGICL

[10] = molecular target: Alpha-bungarotoxin (Bungarus multicinctus) (UniProt P60615); experiment: compounds binding labelled alpha-BTX control protein – biochemical, small-molecule microarray, Alexa647 label, 635/667 nm fluorescence, artefact control for SMM control protein annotation, profiling panel (AID 1117); conditions: alpha-BTX-A647 binding fluorescence, higher = more signal
Alpha-bungarotoxin (Bungarus multicinctus), sequence (P60615 whole entry, looked up): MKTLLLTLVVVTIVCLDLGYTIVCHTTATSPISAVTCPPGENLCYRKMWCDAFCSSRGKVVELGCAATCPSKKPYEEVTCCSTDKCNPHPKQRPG

Albumin (Bos taurus) = Albumin (Bos taurus) (UniProt P02769); experiment: compounds binding labelled BSA control protein – biochemical, small-molecule microarray, Alexa647 label, 635/667 nm fluorescence, artefact control for SMM control protein annotation, profiling panel (AID 1118); conditions: BSA-A647 binding, fluorescence 635 nm, higher = more signal;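 also: score merges 667 nm emission intensity and signal-to-noise per printed compound spot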
Albumin (Bos taurus), sequence (P02769 whole entry, looked up): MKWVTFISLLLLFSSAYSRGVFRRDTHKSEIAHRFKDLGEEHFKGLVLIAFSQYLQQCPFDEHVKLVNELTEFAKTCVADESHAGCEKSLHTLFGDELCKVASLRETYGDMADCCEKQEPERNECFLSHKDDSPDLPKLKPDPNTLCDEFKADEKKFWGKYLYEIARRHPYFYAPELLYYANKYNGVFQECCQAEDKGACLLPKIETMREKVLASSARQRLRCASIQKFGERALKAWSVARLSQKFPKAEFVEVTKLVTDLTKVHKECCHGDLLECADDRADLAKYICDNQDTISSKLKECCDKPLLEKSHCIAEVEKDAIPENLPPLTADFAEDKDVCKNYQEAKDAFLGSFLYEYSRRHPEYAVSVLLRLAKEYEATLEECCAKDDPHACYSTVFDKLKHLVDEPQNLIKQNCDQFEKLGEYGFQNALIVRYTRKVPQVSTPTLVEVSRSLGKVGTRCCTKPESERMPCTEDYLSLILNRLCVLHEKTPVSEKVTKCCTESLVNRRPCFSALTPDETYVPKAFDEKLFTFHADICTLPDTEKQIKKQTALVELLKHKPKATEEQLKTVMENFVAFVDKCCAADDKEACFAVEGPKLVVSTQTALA

[11] = probe aXIP binding to arrayed compounds – biochemical, NeuroSMM set, 635/667 nm fluorescence, primary screen (AID 1119); conditions: small-molecule microarray, higher = more signal, called active from +8 up or from −8 down;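 also: probe is the protein aXip251-270 applied at 1 µg/mL to compound-printed slides; binding of probe to printed compounds measured as 667 nm fluorescence plus signal to noise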
[12] = probe aNOTCH3 binding on compound microarray – biochemical, small-molecule microarray, 635/667 nm fluorescence, primary screen (AID 1120); conditions: higher = more signal;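 also: probe is a biotin-tagged antibody raised against NOTCH3 rather than NOTCH3 protein; score merges spot fluorescence near 667 nm with spot signal to noise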
[13] = probe aNOTCH2 binding on compound microarray – biochemical, small-molecule microarray, 635/667 nm fluorescence, primary screen (AID 1121); conditions: higher = more signal;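 also: score merges feature fluorescence read at 667 nm with its signal to noise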
[14] = molecular target: Carbonic anhydrase 2 (Homo sapiens) (UniProt P00918); experiment: compounds binding carbonic anhydrase 2 – biochemical, small-molecule microarray, Alexa647-labelled CAII, profiling panel (AID 1122); conditions: CAII-A647 binding fluorescence, higher = more signal
[15] = COS7 lysate on small-molecule microarray, probe aHis, 635 nm (AID 1123); conditions: COS7 cell lysate, fluorescence, higher = more signal;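 also: z-score combines 667nm fluorescence intensity with signal-to-noise per printed compound spot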
[16] = probe aLAP1 signal on lysate-treated microarray – cell lysate, small-molecule microarray, COS7 lysate, primary screen (AID 1124); conditions: probe aLAP1, fluorescence, higher = more signal;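 also: lysate comes from COS7 cells expressing LAP1 and is applied at 0.3 µg/mL; score merges spot fluorescence near 667 nm with signal-to-noise over triplicate slides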
Sam68 (KHDRBS1) = experiment: compounds binding KHDRBS1 protein – biochemical, small-molecule microarray, 635 nm fluorescence, primary screen (AID 1125); conditions: higher = more signal;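 also: score merges 667 nm channel intensity with signal to noise over triplicate slides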
[17] = system: Chordin-like protein 2 (CHRDL2); experiment: compounds binding chordin-like 2 – biochemical, small-molecule microarray, 635 nm fluorescence, primary screen (AID 1126); conditions: fluorescence 635 nm, higher = more signal;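 also: printed compound slides probed with Chrdl2 protein at 4 µg/mL for 1 h at 4 C; score merges 667 nm emission intensity with signal to noise over three replicate slides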
[18] = molecular target: Concanavalin-A (Canavalia ensiformis) (UniProt P02866); experiment: compounds binding concanavalin A lectin – biochemical, small-molecule microarray, Alexa647 label, 635 nm, artefact control for SMM control protein annotation, primary screen (AID 1127); conditions: ConA-A647 binding fluorescence, higher = more signal;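 also: z combines 667 nm emission intensity with signal-to-noise across three replicate slides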
Concanavalin-A (Canavalia ensiformis), sequence (P02866 whole entry, looked up): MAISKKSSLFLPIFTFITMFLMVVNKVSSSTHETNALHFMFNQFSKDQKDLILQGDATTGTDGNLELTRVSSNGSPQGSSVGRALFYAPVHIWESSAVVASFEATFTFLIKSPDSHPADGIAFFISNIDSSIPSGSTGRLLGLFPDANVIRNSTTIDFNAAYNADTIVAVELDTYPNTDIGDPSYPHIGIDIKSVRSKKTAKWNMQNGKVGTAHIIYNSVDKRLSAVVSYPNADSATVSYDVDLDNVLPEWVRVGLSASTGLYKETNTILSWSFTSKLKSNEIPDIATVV

SMILES	composite z-score [1]	z-score [2]	composite z-score [3]	composite z-score [4]	composite z-score [5]	composite z-score [6]	composite z-score [7]	composite z-score [8]	composite z-score [9]	composite z-score [10]	composite z-score (Albumin (Bos taurus))	composite Z-score [11]	composite z-score [12]	composite z-score [13]	composite z-score [14]	composite z-score [15]	composite z-score [16]	composite z-score (Sam68 (KHDRBS1))	composite z-score [17]	composite z-score [18]
CCOC(=O)[C@H](Cc1ccccc1)NC(=O)CCC1CC(OC(=O)NCCc2ccc(F)cc2)CC2(CCCC(COC(=O)NCCCN3CCCC3=O)O2)O1 (stereo not given in full)	1.35	-0.427	0.612	0.566	-0.043	-0.0222	0.149	0.0083	0.0166	0.261	0.468	0.0773 (inactive)	0.0479	-0.078	0.0851	0.776	0.129	1.29	0.294	1.1
CCOC(=O)NN=C1C[C@@H](O)[C@@H](O)[C@@H]2[C@@H]3C(=O)N(c4cccc(Oc5ccccc5)c4)C(=O)[C@@H]3CC[C@H]12	0.731	0.011	0.404	0.141	-0.141	-0.205	-0.388	-0.304	0.129	0.675	0.52	-0.238 (inactive)	0.0462	-0.0753	0.503	0.858	0.0682	0.384	0.399	0.854
CC(CCN1CCCCc2nc(C)c(C)cc21)=NO[C@H](C)c1cn([C@H](CO)Cc2ccccc2)nn1	0.0596	-1.13	0.708	-0.418	-0.763	0.103	0.163	-0.208	0.488	-0.276	0.583	0.26 (inactive)	-0.0076	-0.135	-0.274	0.558	-0.129	0.321	1.32	0.0631
C[C@@H](ON=C1[C@H]2CCn3c(=O)n(-c4ccccc4)c(=O)n3[C@H]2[C@H](O)[C@@H]2O[C@H]12)c1cn([C@@H]2COC[C@H]2O)nn1	0.361	-2.38	0.698	-0.287	-0.568	-0.119	0.0611	0.139	0.07	0.237	-0.244	-0.419 (inactive)	0.0159	-0.0938	0.134	-0.282	0.211	0.509	0.534	0.459
C=CC[C@@H]1C=C[C@H](ON=C(C)CCN2CCc3nc(-c4ccccc4)c(-c4ccccc4)cc3C2)[C@@H](CO)O1	1.36	-1.81	0.407	0.636	-0.252	-0.0735	-0.0626	-0.303	0.782	0.729	0.585	0.364 (inactive)	-0.0362	-0.0995	0.1	1.6	-0.0995	1.31	0.321	0.967
C#CCCCON=C1C[C@@H](O)[C@@H](O)[C@@H]2[C@@H]3C(=O)N(CCC(=O)OCC)C(=O)[C@@H]3CC[C@H]12	0.0844	0.283	0.387	1.16	0.221	-0.13	0.172	-0.253	0.544	0.401	0.356	0.269 (inactive)	-0.042	-0.0837	0.222	0.769	0.613	1.32	0.247	1.07
O=C(NN=C1C[C@@H](O)[C@@H](O)[C@@H]2[C@@H]3C(=O)N(C[C@@H]4CCCO4)C(=O)[C@@H]3CC[C@@H]12)OCc1ccccc1	0.457	0.246	0.686	-0.817	-1.51	-0.243	0.111	-0.139	-0.306	-0.421	0.103	0.008 (inactive)	-0.0647	-0.16	-0.275	-0.12	0.373	0.794	0.909	-0.18
CO[C@@H]1COC(=O)[C@@H](C)COC(=O)[C@@H](C)NC(=O)CC=C[C@@H]1C	-1.03	-2	1.51	-0.99	-2.06	-0.2	-0.13	0.0629	0.638	-0.553	-0.647	-0.377 (inactive)	-0.16	-0.208	-0.425	-0.566	0.262	0.0411	1.6	-0.988
COc1cccc([C@H]2Oc3ccc(OC)cc3C(=NO[C@@H](C)c3cn([C@H](CO)Cc4ccccc4)nn3)[C@@H]2O)c1	-0.429	-0.727	-0.36	0.465	-0.0011	-0.0836	0.0121	0.0918	-0.0881	-0.417	0.874	0.637 (inactive)	-0.132	-0.207	-0.0163	0.107	0.664	-0.0592	-0.54	0.373
O=C1C[C@@H](O)[C@@H](O)[C@@H]2[C@@H]3C(=O)N(Cc4ccccc4)C(=O)[C@@H]3CC[C@@H]12	0.467	-0.76	0.474	-0.0573	-0.761	-0.195	0.0684	-0.0784	0.442	0.101	0.256	0.277 (inactive)	-0.0328	-0.12	0.0093	-0.281	0.213	0.63	0.791	0.633
CC(C)CON=C1C[C@@H](O)[C@@H](O)[C@@H]2[C@@H]3C(=O)N(Cc4ccc5c(c4)OCO5)C(=O)[C@@H]3CC[C@H]12	1.33	-1.24	0.375	-0.382	-0.576	0.0044	-0.291	-0.467	0.54	0.411	0.768	-0.275 (inactive)	-0.0288	-0.115	0.625	0.676	-0.358	1.34	0.0987	0.957
